Laboratory results as given in PubChem BioAssay (EPA / NIEHS).
Activity calls are given as the source filed them. The calls were made as follows: active = hit-call score of the fitted dose curve at least 0.9, where 1 is the maximum; inactive = score below 0.9.

Experiments:
[1] = APR_HepG2_CellLoss_72hr: Apredica 72-hour HepG2 Assay for Cell Loss (AID 2282915); conditions: high-content imaging
Outline: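 HepG2 cells were exposed for 72 hr to compounds at 0.39–200 uM (ten concentrations, duplicate) in 0.5% v/v final DMSO. Nuclei were stained with Hoechst 33342 after 3.7% formaldehyde fixation, imaged at 20x, and counted; fits bidirectional versus DMSO.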

[2] = APR_HepG2_P-H2AX_72hr: Apredica 72-hour HepG2 Assay for H2AX Phosphorylation (AID 2282916); conditions: imaging, actives raise or lower the signal;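 also: phospho-histone H2A.x immunostain intensity per cell marking DNA damage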
Outline: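 Readout: phospho-H2A.x immunofluorescence (FITC secondary) plus Hoechst nuclear stain, high-content imaging at 20x, six fields/well. HepG2, 72 hr compound exposure, 0.39–200 uM, final DMSO 0.5% v/v. Gain or loss fitted relative to DMSO baseline.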

[3] = APR_HepG2_MitoMembPot_72hr: Apredica 72-hour HepG2 Assay for Mitochondrial Membrane Potential (AID 2282917); conditions: imaging, actives raise or lower the signal
Outline: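 HepG2 cells exposed 72 h to compounds at 0.39–200 uM (0.5% v/v DMSO, duplicates); MitoTracker Red CMXRos 250 nM loaded 30 min before 3.7% formaldehyde fixation, imaged by HCS fluorescence. Bidirectional fit versus DMSO.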

[4] = APR_HepG2_MitoticArrest_72hr: Apredica 72-hour HepG2 Assay for Mitotic Arrest (AID 2282918); conditions: high-content imaging, actives raise or lower the signal
Outline: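 High-content imaging of fixed human HepG2 cells after 72 h compound exposure (0.39–200 uM, duplicates, 0.5% DMSO); mitotic arrest scored from phospho-histone H3 and nuclear Hoechst staining relative to DMSO.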

[5] = APR_HepG2_MicrotubuleCSK_72hr: Apredica 72-hour HepG2 Assay for Microtubule CSK Stabilty (AID 2282919); conditions: HepG2 microtubule cytoskeleton, high-content imaging, actives raise or lower the signal
Outline: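 Ten-point dosing (0.39–200 uM, 0.5% DMSO) of HepG2 for 72 hr, with taxol as the cytoskeletal positive control. The cells were formaldehyde-fixed and then stained with alpha-tubulin/Cy5 and Hoechst. Imaging at 20x used a −2 um Z offset for tubulin.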

[6] = APR_HepG2_P-H2AX_24hr: Apredica 24-hour HepG2 Assay for H2AX Phosphorylation (AID 2282920); conditions: high-content imaging, actives raise or lower the signal
Outline: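 High-content imaging of phospho-histone H2A.x immunofluorescence, nuclei counterstained with Hoechst 33342, in fixed HepG2 cells. Compounds ran 0.39–200 uM in duplicate for 24 h, final DMSO 0.5%. Signal change fitted both directions against DMSO.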

[7] = APR_HepG2_StressKinase_72hr: Apredica 72-hour HepG2 Assay for Stress Kinase (AID 2282921); conditions: HepG2 stress kinase (phospho-c-Jun) imaging, actives raise or lower the signal
Outline: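 Phospho-c-Jun immunofluorescence measured by high-content imaging at 20x, six fields per well; bidirectional curve fitting against DMSO as baseline. Dosing: 0.39–200 uM, 72 h, 0.5% DMSO final.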

[8] = APR_HepG2_p53Act_72hr: Apredica 72-hour HepG2 Assay for p53 Activation (AID 2282923); conditions: high-content imaging, actives raise or lower the signal;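 also: average cellular p53 protein immunofluorescence intensity in HepG2 cells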
Outline: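 Readout: p53 immunofluorescence quantified by automated high-content imaging at 20x, six fields per well, nuclei located via Hoechst. Dosing ran 72 hr over ten concentrations from 0.39 to 200 uM; bidirectional curve fitting against DMSO baseline.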

[9] = APR_HepG2_MitoMass_72hr: Apredica 72-hour HepG2 Assay for Mitochondrial Mass (AID 2282924); conditions: high-content imaging, actives raise or lower the signal;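 also: MitoTracker Red CMXRos stain intensity per cell imaged as mitochondrial mass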
Outline: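 Steps: treat HepG2 72 hr (0.39–200 uM, duplicate wells); load MitoTracker Red CMXRos, 250 nM, 30 min; fix with 3.7% formaldehyde, permeabilise with 0.5% Triton X-100; capture images, nuclei via Hoechst 33342; fit bidirectionally against DMSO.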

Measured: AC50

CCCN(CC)CC1COC2(CCC(C(C)(C)C)CC2)O1 (centres undefined)
active: [1] 69.3 µM | [2] 80.6 µM | [4] 70.2 µM | [5] 62.5 µM
inactive: all other assays above

COP(=S)(OC)SCn1nnc2ccccc2c1=O
active: [1] 100 µM
inactive: all other assays above

COc1cc(Cl)c(OC)cc1Cl
inactive: all assays above

CC1(C)CCC(=Cc2ccc(Cl)cc2)C1(O)Cn1cncn1 (centres undefined)
inactive: all assays above

CCCCC(O)(Cn1cncn1)c1ccc(Cl)cc1Cl (centres undefined)
active: [1] 74.4 µM | [6] 109 µM | [7] 122 µM | [8] 120 µM
inactive: all other assays above

CCOP(=S)(OCC)Oc1nc(Cl)n(C(C)C)n1
inactive: all assays above

CO/N=C(/C1=NOCCO1)c1ccccc1Oc1ncnc(Oc2ccccc2Cl)c1F
active: [1] 6.52 µM | [3] 12.7 µM | [5] 7.25 µM
inactive: all other assays above

CN=C=S
active: [1] 49.2 µM
inactive: all other assays above

CCSC(=O)N1CCCCCC1
inactive: all assays above

COCC(C)N(C(=O)CCl)c1c(C)csc1C (centres undefined)
active: [1] 51.5 µM | [4] 103 µM | [5] 105 µM | [6] 86.4 µM
inactive: all other assays above

Nc1c(Cl)c(Cl)nc(C(=O)O)c1Cl
inactive: all assays above

O=C(O)c1c(Cl)ccc2cc(Cl)cnc12
not listed: [8]
inactive: all other assays above

CCCCC(C#N)(Cn1cncn1)c1ccc(Cl)cc1 (centres undefined)
active: [1] 103 µM
inactive: all other assays above

N#Cc1c(Cl)cccc1Cl
inactive: all assays above

O=C1C2CC=CCC2C(=O)N1SC(Cl)(Cl)Cl (centres undefined)
active: [1] 100 µM | [2] 88.1 µM | [4] 100 µM | [6] 45.2 µM
inactive: all other assays above
